Only some compounds are listed: those with a hit (about 5.6% of all), similar ones and a draw of the others.
RORgamma inh: ROR gamma (mouse) transcription inhibition; Drosophila S2 Gal4-RORgamma UAS-luciferase reporter, 20 h; Potency, µM (doses to about 53.6 µM), inactives show at the highest dose activity change, negative = inhibition, hits mostly inhibitors; 310,000 tested, 5.4% active; note: potency is the fitted concentration of half-maximal effect; nearly all actives have a fitted effect of over 60% in size
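ROR gamma transcriptional activity was tracked as Gal4-UAS luciferase output in stably transfected Drosophila Schneider cells, with compound added 1 hr before 700 uM copper sulfate induction and a 20 hr ambient-temperature incubation.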
PKM2 activator: PKM2 (human) enzyme activation. P14618. purified PKM2, Kinase-Glo ATP luminescence, activation; response scale: 0% is enzyme alone, no compound. Potency, µM (top dose mostly 57.5 µM), for inactives: at the highest dose activation, hits mostly activators. 260,000 tested, 0.34% active; note: potency is the fitted concentration of half-maximal effect; nearly all actives have a fitted effect of over 55% in size
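hPK-M2, >95% pure; 0.1 mM ADP / 0.5 mM PEP final; imidazole pH7.2 buffer w/ 7 mM MgCl2, 50 mM KCl; 1 h RT; Kinase-Glo lum. Intermediate enzyme activity for dual inhibitor/activator qHTS.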
Gal4-VP16 FLuc: Gal4-VP16 reporter inhibition counter-screen; Drosophila S2 Gal4-VP16 UAS-luciferase, luminescence, 20 h; 310,000 tested, 3.5% active; Potency, µM (series often up to 53.6 µM), for the others: at the top dose activity, negative = inhibition, hits mostly inhibitors;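 note: Gal4-VP16 expression switched on by copper sulfate through the metallothionein promoter; potency is the fitted concentration of half-maximal effect; nearly all actives have a fitted effect of over 50% in size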
CtBP-E1A blk: CtBP/E1A binding inhibition; AlphaScreen GST-E1A/His-CtBP binding, 1536-well; hits give low values; activity change, % (test concentration not listed); 340,000 tested, 0.49% active; in the data active = activity change below about -65%; inconclusive = mostly about -30% to -63%
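GST-E1A and His-tagged CtBP (125 nM each as 5X stock) were preincubated with pin-transferred compound for 2 h at 37 °C in the dark, then glutathione donor and nickel acceptor beads were added for 1 h before AlphaScreen reading.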
Six1-Eya2 inh: inhibitors of human Six1/Eya2 interaction; Q15475+O00167; AlphaScreen GST-Six1/His-Eya2 binding, biochemical; hits give low values; activity change, % (no concentration beside the values); 360,000 tested, 0.56% active; in the data active = activity change below about -65%; inconclusive = mostly about -30% to -63%
Target sequence (O00167 whole entry, looked up): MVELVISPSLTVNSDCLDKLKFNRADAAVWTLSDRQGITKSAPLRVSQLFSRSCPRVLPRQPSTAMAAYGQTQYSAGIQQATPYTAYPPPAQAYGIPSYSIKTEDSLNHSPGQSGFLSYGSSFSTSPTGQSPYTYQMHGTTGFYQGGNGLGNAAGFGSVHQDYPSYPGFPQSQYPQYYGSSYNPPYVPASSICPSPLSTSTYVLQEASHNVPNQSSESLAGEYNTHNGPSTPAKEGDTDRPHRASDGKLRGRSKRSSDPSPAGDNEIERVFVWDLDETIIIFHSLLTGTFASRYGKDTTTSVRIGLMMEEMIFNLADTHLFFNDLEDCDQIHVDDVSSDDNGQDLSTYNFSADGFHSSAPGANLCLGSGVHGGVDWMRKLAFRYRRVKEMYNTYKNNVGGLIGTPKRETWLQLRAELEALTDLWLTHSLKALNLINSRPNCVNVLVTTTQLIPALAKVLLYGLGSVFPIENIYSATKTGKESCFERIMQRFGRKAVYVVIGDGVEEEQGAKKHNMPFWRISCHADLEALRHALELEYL
Target sequence (Q15475 whole entry, looked up): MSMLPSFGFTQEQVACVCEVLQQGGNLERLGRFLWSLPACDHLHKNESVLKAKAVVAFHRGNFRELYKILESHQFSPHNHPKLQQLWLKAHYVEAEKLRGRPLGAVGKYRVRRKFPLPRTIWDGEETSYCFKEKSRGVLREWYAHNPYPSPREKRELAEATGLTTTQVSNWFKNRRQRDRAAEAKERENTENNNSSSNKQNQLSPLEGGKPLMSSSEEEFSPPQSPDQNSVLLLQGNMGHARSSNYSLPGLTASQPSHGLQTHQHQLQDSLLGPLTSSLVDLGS
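Homogeneous AlphaScreen proximity assay pairing GST-Six1 with His-tagged Eya2 (added as 5X mix: 250 nM and 500 nM) in 50 mM Tris pH 8.0, 300 mM NaCl, 1 mM TCEP. Glutathione donor and nickel acceptor beads; 1 h, 37 °C, dark.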
* marks the source's active call; other numbers are inactive results; u = inconclusive; x = not tested or not shown; [ ] = another dose, or the depositor's remark. Unless noted, calls come from the whole dose curve; as a rule, active = well fitted curve in the direction sought with a large enough effect; inconclusive = small, poorly fitted or top-dose-only effect, or another doubt; inactive = no such curve, though single readings can be large; an effect the other way counts as inactive or inconclusive. % is set by controls: 0 for no effect and ±100 for the full control effect.

SMILES	RORgamma inh	PKM2 activator	Gal4-VP16 FLuc	CtBP-E1A blk	Six1-Eya2 inh
C/C(=N\NC(=O)c1ccccc1N)c1ccc(NC(=O)Cc2ccccc2)cc1	7.2%	0.9%	-0.1%	3.2	-15.3
CCc1cccc(C)c1NC(=O)CN(C)S(=O)(=O)c1ccc(-c2ccc(=O)[nH]n2)s1	-0.8%	x	-2.5%	0.0	2.1
CN(C)C(=O)COc1ccc(C(=O)/C=C/c2cccnc2)cc1	17.8µM*	x	u	4.3	-1.8
Cc1ccc(C)c(S(=O)(=O)ON2C(=O)c3ccccc3C2=O)c1	u	16.9%	11.2µM*	8.0	0.9
COc1ccc(CC(=O)NNC(=O)c2ccccn2)cc1	u	0.4%	-20.8%	-74.1*	u
C/C(=N\NC(=O)C1COc2ccccc2O1)c1ccc(Cl)s1 (stereo not drawn)	6.31µM*	1.2%	17.8µM*	-0.1	-1.7
CC1=NN(C(N)=S)C(=O)C1N=Nc1cccc([N+](=O)[O-])c1 (stereo not drawn)	0.501µM*	x	1.58µM*	3.2	6.6
Cc1cc(C)nc(/N=C(\N)Nc2ccccc2-c2ccccc2)n1	u	-4.9%	12.6µM*	-10.8	-6.2
COC(=O)N/N=C/c1ccc(-c2cccc(Cl)c2)o1	38.9%	-17.2%	-12.5%	-6.3	-17.2
O=C(c1ccc(=O)[nH]n1)N1CCN(S(=O)(=O)c2ccc(C(F)(F)F)cc2)CC1	x	x	x	x	-4.3
N#CC1=C(N)SC(N)=C(C#N)C1CCc1ccccc1	7.94µM*	5.2%	u	-18.9	-8.8
CCOc1ccccc1Nc1cc2n(c(=O)n1)CCc1cc(OC)c(OC)cc1-2	-2.0%	x	-8.4%	u	u
CCCCC(=O)O[C@@]1(C(=O)CO)C(C)CC2C3CCC4=CC(=O)C=C[C@@]4(C)[C@]3(F)C(O)C[C@]21C (stereo partly drawn)	-35.5%	x	-4.9%	x	x
CCCCN(C(=O)Cc1cccc(F)c1)c1c(N)n(CCC)c(=O)[nH]c1=O	14.6%	2.0%	-1.3%	9.9	4.6
Cc1ccc2oc(=O)c3c4cc(O)c(O)cc4oc3c2c1	u	-1.8%	-14.9%	x	x
Cc1ccc2oc(/N=C(\N)NC(=O)C3CC3)nc2c1	7.08µM*	-0.2%	u	x	-1.1
COc1cc(CNS(=O)(=O)c2ccc3c(c2)CC(C)N3C(=O)C2CCC2)cc(OC)c1OC (stereo not drawn)	-41.8%	x	6.31µM*	2.7	4.2
COc1ccc(CN2CCC(n3nccc3NC(=O)c3cccc(F)c3)CC2)cc1O	-17.3%	-3.3%	-6.1%	2.3	0.0
CC(C)Oc1ccc(CCc2n[nH]c(=S)n2-c2ccccc2)cc1	7.08µM*	-9.3%	-11.0%	-25.3	-18.6
CN(C(=O)CSc1nc2[nH]ncc2c(=O)[nH]1)c1ccccc1	x	x	x	-1.6	4.1
Cc1ccc(S(=O)(=O)Nc2ccc(-c3cn4ccc(C)cc4n3)cc2)cc1	u	9.3%	-1.0%	x	-12.7
Cc1cc(NC(=O)c2cc(C(C)(C)C)oc2C)no1	12.6µM*	-35.3%	-15.4%	x	-7.2
O=C(/C=C/c1ccccc1)Oc1cccc2cccnc12	0.708µM*	-9.0%	4.47µM*	x	-72.9*
C[C@@H]1Cc2[nH][nH]c(=O)c2[C@H](c2ccc(Cl)cc2)O1	x	x	x	6.2	9.7
Cc1ccc(CNC(=O)c2cc3ccccc3oc2=O)cc1	x	x	x	x	0.5
SMILES	RORgamma inh	PKM2 activator	Gal4-VP16 FLuc	CtBP-E1A blk	Six1-Eya2 inh
N#CCCN(C(=O)Nc1ccccc1)c1ccccc1	-0.6%	-1.0%	-2.1%	-1.9	-2.5
CC(=O)NCCc1nc2cc(NC(=O)COc3ccc(C)cc3)ccc2n1C	29.6%	-10.2%	1.3%	-1.4	7.2
O=C(NC(=S)Nc1ccc2c(c1)OCO2)c1ccccc1	4.47µM*	-9.8%	u	-9.0	-16.0
CN1CCC2(CC1)N=C(c1ccc(F)cc1)C(=S)N2C(=O)c1ccc(C(C)(C)C)cc1	12.6µM*	-11.9%	u	-5.2	12.1
CCOC(=O)NC(=S)Nc1cccc(NC(=S)NC(=O)OCC)c1	7.08µM*	-0.5%	u	5.1	-6.3
CC(=NNC(=O)c1ccncc1)c1cccc(Br)c1	x	x	x	1.7	-4.8
CN(Cc1ccccc1)C(=O)c1ccc2sc([C@H]3C[C@H](O)[C@@H](CO)O3)nc2c1	x	x	x	5.5	3.2
Cc1ccc(S(=O)(=O)N(C)C)cc1NC(=S)NC12CC3CC(CC(C3)C1)C2	5.01µM*	3.0%	5.62µM*	13.4	-10.4
Oc1cccc(/C=N/n2c(C3CCCCC3)n[nH]c2=S)c1	u	x	-3.6%	-6.3	-8.3
O=[N+]([O-])c1ccc(NN=Cc2ccccc2)nc1	x	x	x	-15.0	-0.2
O=C(COc1ccc(Cl)cc1Br)OCC(=O)c1ccc[nH]1	x	x	x	x	-6.3
O=C(NC(=S)Nc1ccccc1Br)c1ccc2c(c1)OCO2	4.47µM*	-4.3%	8.91µM*	3.0	-2.0
CN(C)c1ccc(/C=N/NC(=O)C(O)(c2ccccc2)c2ccccc2)o1	8.91µM*	11.1%	11.2µM*	-2.5	-0.9
COC(=O)C1=C(C)N(Cc2ccccc2)[C@]23O[C@](C(=O)OC)(C(=O)N2C1c1ccccc1)C1CCOC(=O)C13 (stereo partly drawn)	-14.5%[10 µM]	x	1.8%[10 µM]	x	x
CC(c1ccccc1F)n1cc(C(=O)NCCCc2nc3ccccc3[nH]2)nn1 (stereo not drawn)	7.7%	0.4%	-6.1%	-2.0	11.1
Fc1cccc(/C=N/NC(=S)Nc2ccccc2Cl)c1	0.708µM*	6.8%	1µM*	13.4	2.6
CCCNC(=S)Nc1ccc(Br)cc1	11.2µM*	-3.8%	u	-1.1	1.0
O=C(COc1ncnc2scc(-c3ccccc3)c12)NCCN1C(=O)CSC1=O	23.1%	4.1%	-11.2%	x	x
O=c1c2ccccc2[nH]c(=S)n1CCC1=CCCCC1	1.58µM*	6.2%	1.41µM*	4.6	2.5
Cc1cccc(C)c1NC(=O)C1C(c2ccc3c(c2)OCO3)=Nc2ccccc2N1C(=O)c1ccccn1 (stereo not drawn)	x	x	x	-0.7	-24.6
COc1ccc(NC(=S)NNC(=O)c2nnn(-c3ccccc3)c2C)cc1	-26.0%	-9.5%	-0.3%	6.6	-78.4*
COc1ccc(CN(C(=O)c2oc3cc(C)ccc3c2C)C2CCS(=O)(=O)C2)cc1OC (stereo not drawn)	9.0%	-0.2%	11.6%	-3.2	-12.2
COc1ccc(CCN2C(=O)CCC2(C)c2nnnn2-c2ccc3c(c2)OCCO3)cc1OC (stereo not drawn)	x	x	x	5.7	7.4
COc1cc(/C=C2\SC(=S)N(NC(=O)c3ccncc3)C2=O)ccc1O	-13.7%	0.1%	-8.2%	-5.6	-25.5
O=C(/C=C/c1ccc(F)cc1)NC(=S)N1CCCCC1c1cccnc1 (stereo not drawn)	5.01µM*	-5.5%	u	-4.9	-1.2
Cc1ccc(CN2CCC(C)(Oc3ccc(Cl)cc3)C2)cc1 (stereo not drawn)	x	x	x	5.0	7.9
COc1ccc(NC(=O)/C(C#N)=C/c2ccc(-c3ccc(Cl)c(C(=O)O)c3)o2)cc1	11.2µM*	1.0%[11.5 µM]	u	u	-1.2
COc1ccc(NC(=O)c2c(-c3ccccc3Cl)noc2C)c(OC)c1	-19.2%	-4.3%	-0.2%	0.0	-7.9
Cc1cc[n+](C2=C([O-])c3ccccc3C(=O)/C2=N\S(=O)(=O)c2cccs2)cc1C	15.8µM*	-3.3%	11.2µM*	-12.0	-0.5
